# Screening data as filed in PubChem.
# A selection: hits, their analogues and other compounds. The true share with any hit is near 9.2%.
# OTUD3 block: inhibitors of human OTUD3 deubiquitinase. Q5T2D3. purified OTUD3, Ub-rhodamine fluorescence, 2 h. inhibition, % at 25 µM. 47,000 tested, 0.7% active. AID 1645858
# USP10 inh: blocks human USP10 ubiquitin-rhodamine cleavage | Q14694 | AID 1645856 | inhibition, % at 20 µM | 47,000 tested, 1.1% active | purified USP10, Ub-rhodamine fluorescence, 60 min
# USP17 block: blocks human USP17 ubiquitin-rhodamine cleavage. inhibition, % at 50 µM. purified USP17, Ub-rhodamine cleavage fluorescence, 3 h. A8MUK1. 47,000 tested, 6.5% active
# UCHL1 block: human UCHL1 deubiquitinase inhibition; purified UCHL1, Ub-rhodamine cleavage fluorescence; inhibition, % at 20 µM; 47,000 tested, 0.2% active; AID 1645859
# USP8 inh: inhibitors of human USP8 deubiquitinase; P40818; purified USP8, Ub-rhodamine cleavage fluorescence, 30 min; inhibition, % at 20 µM; 47,000 tested, 4.2% active; AID 1645853
# USP7 block: human USP7 deubiquitinase inhibition. Q93009. purified USP7, Ub-rhodamine cleavage fluorescence. inhibition, % at 20 µM. 47,000 tested, 0.3% active
# * marks the source's active call; other numbers are inactive results; . = no result shown. No stated cut-off is given here; in the data, active means inhibition above about 30%; inactive means the rest.
SMILES,OTUD3 block,USP10 inh,USP17 block,UCHL1 block,USP8 inh,USP7 block
Cc1sc2nc(CN3CCOCC3)nc(-n3nnc4ccccc43)c2c1C,-0.8,1.6,3.9,0.0,6.6,-16.1
CCc1cc(C(Nc2cccc(C)n2)c2cccnc2)c(NC(=O)c2ccccc2)s1 (configuration not stated),-0.6,7.4,-4.8,6.1,-4.5,4.2
Cc1cnnn1-c1ccc(C(=O)Nc2ccc(Cl)cc2Cl)cc1,23.3,6.6,84.4*,2.7,59.1*,6.1
CCN1CCC2(CN(CCOC)CC23CCN(C(=O)Cc2ccccc2)CC3)C1=O (configuration not stated),-8.6,3.7,-7.6,-2.3,-74.4,-0.6
COc1ccc(NC(=O)Cn2cc(C(=O)c3ccc(Cl)cc3)c(=O)c3cc(F)ccc32)cc1,15.3,52.6*,31.1*,6.0,15.7,24.8
COc1ccc(NS(=O)(=O)c2cc(NC(=O)CCc3nc4ccccc4s3)ccc2C)cc1,4.6,18.4,59.6*,1.8,22.1,-2.2
Cc1ccc(NC(=O)CSc2nnc(-c3cnccn3)n2Cc2ccco2)cc1,-0.5,1.7,53.4*,0.4,0.4,-6.9
O=C1CN(C(=O)COC(=O)CCCN2C(=O)c3cccc4cccc(c34)C2=O)c2ccccc2N1,1.5,5.2,61.6*,5.8,3.6,4.0
Cn1ccc(C(=O)N2CCCC(Cc3cc(-c4ncc[nH]4)ncn3)C2)n1 (configuration not stated),-6.6,0.0,-11.9,-1.5,-44.4,0.0
Cc1c(S(=O)(=O)c2ccccc2)c(-n2cccc2)n(CCCn2ccnc2)c1C,-18.4,-6.8,-50.3,-5.5,-12.8,-17.2
COc1ccc2c(c1)CC(C(=O)NCc1ccc3c(c1)OCO3)CO2 (configuration not stated),5.5,0.8,3.2,0.2,-3.6,0.1
O=c1[nH]cccc1NS(=O)(=O)c1ccc(F)cc1,-8.5,-1.1,85.7*,26.0,92.8*,-54.3
O=C(O)c1ccc(NS(=O)(=O)c2ccc(N3CCCC3)c([N+](=O)[O-])c2)cc1,12.4,-0.3,5.5,0.8,-17.7,7.9
CCC1=C(c2ccc(C)cc2)S(=O)(=O)NC1=NCC(=O)NCc1ccccc1F,9.7,8.9,60.3*,0.1,-1.6,4.1
O=C(Nc1ccc2c(c1)OCCO2)c1c(-c2ccccc2)nnc2ccccc12,-6.7,-0.9,30.5*,-3.2,-24.9,-6.5
COc1ccccc1CNC(=O)CN1CC(C)Sc2ccccc21 (configuration not stated),-7.9,-9.2,-4.9,-1.4,-29.8,-7.0
CCOc1ccc(-c2nc(C#N)c(N3CCN(C(=O)c4ccccc4C)CC3)o2)cc1,11.6,0.0,52.5*,4.7,0.2,5.5
COc1ccc2cc3c(nc2c1)OC(=O)N(CCc1cccc(F)c1)C3,15.9,-0.3,55.7*,3.8,34.6*,8.2
COc1cc2c(cc1OC)-c1cc(Nc3ccc(Br)cc3)nc(=O)n1CC2,-5.0,42.7*,25.0,-2.8,7.5,6.8
Cc1ccc(C(=O)NC(C)c2nc3ccccc3n2CC(=O)N2CCc3ccccc32)cc1 (configuration not stated),-37.5,6.6,76.4*,6.5,63.0*,-13.0
Cc1ccc(NC(=O)c2nnn(-c3ccccc3)n2)cc1F,11.7,7.3,5.3,4.1,-4.9,-28.3
Cc1cccc(C)c1NC(=O)Cn1c(=O)n(CCCCC(=O)NCc2ccc3c(c2)OCO3)c(=O)c2ccccc21,18.3,54.3*,32.6*,4.2,68.9*,16.7
COc1ccc(OC)c(NC(=O)C(C)N2c3cccc4cccc(c34)S2(=O)=O)c1 (configuration not stated),8.2,7.0,2.4,4.6,40.9*,8.0
CC1=C(c2ccccc2)S(=O)(=O)N(CC(=O)Nc2cccc(F)c2)C1=O,-2.6,1.9,0.7,-2.2,1.5,0.7
COc1ccc(NC(=O)c2cc3c(C(F)(F)F)nn(C)c3s2)cc1,5.5,11.0,47.8*,2.1,13.1,11.2
SMILES,OTUD3 block,USP10 inh,USP17 block,UCHL1 block,USP8 inh,USP7 block
COc1ccc(CCNC(=O)Cn2c(=O)c3sccc3n(Cc3ccccc3F)c2=O)cc1OC,15.6,3.3,60.0*,5.9,2.0,4.7
CCc1ccc(NC(=O)C2CCN(c3nc4nc[nH]c(=O)c4s3)CC2)cc1,16.3,22.5,13.9,-3.2,17.8,27.5
COc1ccc(NC(=O)CN2C(=O)CC(c3ccccc3)S(=O)(=O)c3ccccc32)cc1 (configuration not stated),23.6,2.2,31.0*,3.2,16.2,-3.3
Cc1noc(C)c1NC(=O)NC(=O)c1c(F)cccc1F,4.5,-1.8,7.7,1.5,1.9,2.9
COC1/C=C/OC2(C)Oc3c(C)c(O)c4c(c3C2=O)C(=O)C=C(NC(=O)/C(C)=C\C=C\C(C)C(O)C(C)C(O)C(C)C(OC(C)=O)C1C)C4=O (configuration not stated),4.2,-10.7,63.9*,-1.4,-8.6,-4.4
Cc1nc(N2CCCC2)ncc1C(=O)Nc1ccc(Cl)cc1,2.3,1.8,44.8*,3.6,1.1,3.1
O=S1(=O)CCC(N2CCN(c3nc(-c4ccccn4)nc4scc(-c5ccccc5)c34)CC2)C1 (configuration not stated),-16.4,-9.0,-14.4,-3.5,-216.2,-32.2
COCCCNC(=O)c1ccc(Cn2c(=O)c3ccccc3n(CC(=O)Nc3ccc(OC)cc3OC)c2=O)cc1,5.0,3.8,74.6*,7.5,11.3,8.1
COc1ccc(CCNC(=O)CCCn2c(=O)c3ccccc3n(Cc3ccccc3F)c2=O)cc1OC,-3.1,0.0,5.7,0.1,-2.6,-1.0
Cc1ccccc1-c1cc(C(=O)Nc2ccc(Br)c(Br)c2)c2ccccc2n1,-6.5,-0.9,-9.3,3.2,-18.8,9.0
COCCn1cnc2c(-c3ccccc3)cn(CC(=O)Nc3ccc4c(c3)OCO4)c2c1=O,-5.9,-2.1,39.6*,2.9,3.2,-3.8
COc1cc(Cl)c(C)cc1NC(=O)c1cccc2ccccc12,-4.6,-0.7,-48.4,-3.8,-189.1,0.3
O=C(Nc1ccc2c(c1)OCCO2)c1cc(CN2CCOCC2)on1,-0.2,0.8,.,0.0,3.6,2.9
COc1cc2c(cc1OC)CC(=O)N(Cc1c(F)cccc1Cl)C=C2,9.8,0.5,15.6,3.2,36.6*,0.3
Cc1nc(N2CCN(C)CC2)ncc1-c1cc(=O)[nH]c(N2c3ccccc3CC2C)n1 (configuration not stated),-6.0,0.7,-2.9,-0.8,-12.2,-0.3
O=C(Cc1cccc(C(F)(F)F)c1)Nc1ccc2c(c1)OCO2,-0.5,8.0,2.3,-0.8,6.6,-4.8
Cc1cc(C(=O)NC2CCN(Cc3ccccc3)CC2)c(C)o1,-12.3,-11.1,-15.4,-4.0,-7.4,-4.5
NS(=O)(=O)c1ccc(NC(=O)C2Cc3ccccc3C(=O)O2)cc1 (configuration not stated),0.4,17.9,15.9,0.8,35.9*,4.2
